Compounds with a hit are over-represented: about 3.3% of the library has one in this group of screens.
SARS PLP yeast = blocks SARS-CoV papain-like protease in a yeast assay; S. cerevisiae expressing SARS-CoV PLpro, growth rescue; Potency, µM (titrated, usually from 32.9 µM), for the others: at the top dose activity, positive = growth rescue, most hits filed as activators; 330,000 compounds, 0.19% hits; AID 485353; calls by dose curve; note: 0% is about no effect; nearly all actives have a fitted effect of over 55% in size
Sm TGR inh = inhibitors of Schistosoma mansoni thioredoxin glutathione reductase. Q962Y6. purified TGR, DTNB reduction, TNB absorbance 405 nm. Potency, µM (highest dose often 114 µM), for inactives: at the highest dose activity change, negative = inhibition, hits mostly inhibitors. 360,000 compounds, 3% hits. AID 485364; note: % is set by controls: 0 for no effect and ±100 for the full control effect; nearly all actives have a fitted effect of over 60% in size
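TGR 20 nM + NADPH 100 uM (dispensed conc.), cpd preinc 15 min RT; start with NADPH (500 uM addition) then DTNB (15 mM addition). Kinetic TNB absorbance, 405 nm filter. Four-parameter Hill fit across titration.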
RE007 growth inh = less growth of the S. pombe RE007 Vpr strain; S. pombe RE007 Vpr strain, BacTiter-Glo ATP luminescence, 24 h; Potency, µM (doses to about 92.2 µM), without a hit: at the highest dose activity change, negative = less growth, most hits filed as inhibitors; 360,000 compounds, 0.21% hits; AID 651644; active = well fitted falling curve with a large enough effect; inconclusive = small, poorly fitted or top-dose-only effect; inactive = no such curve, though single readings can be large or run the other way; note: % is set by controls: 0 for no effect and ±100 for the full control effect; nearly all actives have a fitted effect of over 50% in size
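Fission yeast RE007 carrying one integrated HIV-1 vpr copy, seeded at OD 0.01 in PMG+AL medium with 23 nL pinned compound. Grown 24 h at 30 degrees; viability read by BacTiter-Glo luminescence after 5 min.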
AmpC inh detg = blocks E. coli AmpC beta-lactamase in detergent assay. P00811. AmpC hydrolysis of nitrocefin, absorbance 480 nm, 0.01% Triton. Potency, µM (doses to about 114 µM), without a hit: at the highest dose activity change, negative = inhibition, hits mostly inhibitors. 370,000 compounds, 0.041% hits. AID 485294;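 note: 0% = no-compound wells and -100% = no-enzyme wells; nearly all actives have a fitted effect of over 25% in size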
Target sequence (P00811 whole entry, looked up): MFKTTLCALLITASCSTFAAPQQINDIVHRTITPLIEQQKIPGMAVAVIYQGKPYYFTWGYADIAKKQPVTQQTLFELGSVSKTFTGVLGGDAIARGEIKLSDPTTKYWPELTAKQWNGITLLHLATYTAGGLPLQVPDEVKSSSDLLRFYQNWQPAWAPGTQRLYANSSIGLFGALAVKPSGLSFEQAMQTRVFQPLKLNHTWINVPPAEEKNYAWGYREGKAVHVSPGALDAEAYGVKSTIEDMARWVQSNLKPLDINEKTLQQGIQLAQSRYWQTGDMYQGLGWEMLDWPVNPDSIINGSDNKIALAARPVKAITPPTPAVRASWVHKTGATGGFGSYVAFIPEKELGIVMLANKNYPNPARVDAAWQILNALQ
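20 mM phosphate pH 7.0 + 0.01% (detergent screen) or 0.0001% Triton X-100; 5.3 nM AmpC reagent; cpd preinc 15 min RT; nitrocefin (800 uM stock) to start; A480 q20 s × 4 min; Activity was normalised to no-enzyme and no-compound control wells.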
Tb PYK inh = inhibitors of Trypanosoma brucei pyruvate kinase; TbPYK enzyme, Kinase-Glo Plus ATP luminescence, 45 min; Potency, µM (series often up to 76.8 µM), for the others: at the top dose activity, negative = inhibition, hits mostly inhibitors; 410,000 compounds, 0.12% hits; AID 624173; Q57TT1; note: % is set by controls: 0 for no effect and ±100 for the full control effect; nearly all actives have a fitted effect of over 50% in size
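Screened from lowest to highest concentration, compounds were pinned into TbPYK/substrate mixtures, and ADP (130 uM final) was added. Plates sat at room temperature for 45 min prior to Kinase-Glo Plus detection by luminescence.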
AmpC inh no detg = blocks E. coli AmpC beta-lactamase in detergent-free assay. P00811. 330,000 compounds, 0.52% hits. Potency, µM (doses to about 57.1 µM), for the others: at the highest dose activity change, negative = inhibition, actives largely listed as inhibitors. AID 485341. AmpC nitrocefin hydrolysis, absorbance 480 nm, 0.0001% Triton;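 note: plate controls were no compound for no effect and no enzyme for full effect; nearly all actives have a fitted effect of over 20% in size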
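20 mM phosphate pH 7.0 + 0.01% (detergent screen) or 0.0001% Triton X-100; 5.3 nM AmpC reagent; cpd preinc 15 min RT; nitrocefin (800 uM stock) to start; A480 q20 s × 4 min; Activity was normalised to no-enzyme and no-compound control wells.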
Numbers without * were called inactive; ? = inconclusive; nt = no result given; [ ] = remark or other dose. Unless noted, calls come from the whole dose curve; as a rule, active = well fitted curve in the direction sought with a large enough effect; inconclusive = small, poorly fitted or top-dose-only effect, or another doubt; inactive = no such curve, though single readings can be large; an effect the other way counts as inactive or inconclusive. Potency is the fitted concentration of half-maximal effect.

SMILES	SARS PLP yeast	Sm TGR inh	RE007 growth inh	AmpC inh detg	Tb PYK inh	AmpC inh no detg
O=C(/C=C/c1ccccc1)/C=C/c1ccccc1	-33.0%	25.1µM*	?	-0.3%	-2.9%	-41.4%
CC(=O)Oc1cccc(N2C(=O)C3C4C=CC(C4=C(C)C)C3C2=O)c1 (stereo not given)	-18.1%	-24.1%	35.5µM*	-8.8%	-23.4%	-15.2%
COc1ccc(C2C(C(=O)Nc3cccnc3)=C(C)Nc3nc(SCc4ccccc4)nn32)cc1 (stereo not given)	nt	-12.2%	nt	-2.0%	-6.5%	nt
O=C1CN(C(=O)COc2ccc(Cl)cc2)C(c2ccc(F)cc2)c2cc(Cl)ccc2N1 (stereo not given)	nt	1.8%	nt	3.2%	-0.9%	nt
COc1ccc(-n2ccnc(NCc3ccc(Cl)cc3)c2=O)cc1	nt	-2.3%	nt	2.0%	-0.4%	nt
COc1ccc(NC(=O)c2c(NCc3sccc3C)sc3c2CCCCC3)c(OC)c1	nt	12.6µM*	nt	1.8%	?	nt
CCC(Cn1nnc2ccccc2c1=O)NC(=O)Nc1ccc(C)cc1C (stereo not given)	nt	-3.1%	nt	12.1%	0.2%	nt
COCCn1c(=O)c(-c2ccc(Cl)cc2)nc2cncnc21	nt	nt	nt	nt	-2.3%	nt
Cc1nn(C(=O)c2ccccc2)c(C)c1S(=O)(=O)N1CCCCCC1	nt	-1.9%	nt	1.9%	4.5%	nt
CC1(C(=O)O)CCC2(C)CCC3(C)C(=CC(=O)[C@@H]4C5(C)CC[C@H](O[C@H]6O[C@H](C(=O)O)C(O)C(O)[C@H]6O[C@@H]6O[C@H](C(=O)O)C(O)C(O)C6O)C(C)(C)[C@@H]5CCC43C)[C@@H]2C1 (stereo not given in full)	nt	nt	nt	nt	8.6%	nt
Cc1cc(C)c(NC(=O)CSc2ncc(S(=O)(=O)c3ccc(C(C)(C)C)cc3)c(=O)[nH]2)c(C)c1	nt	3.7%	nt	17.3%	-11.8%	nt
O=C(c1ccc(CS(=O)(=O)c2ccccc2)o1)N1CCC2(CC1)OCCO2	10.5%	22.4µM*	-8.2%	-11.7%	-3.7%	-2.1%
CC(=O)CCc1oc2ccc([N+](=O)[O-])cc2c1-c1ccc(C)o1	-1.1%	20µM*	-16.6%	-7.3%	-14.4%	-3.2%
NC(=O)c1ccsc1N	0.0%	6.31µM*	nt	0.4%	nt	-11.8%
O=C(N/N=C/C=C\c1ccccc1[N+](=O)[O-])c1cc(-c2ccc3ccccc3c2)n[nH]1	5.3%	-24.8%	7.5%	-9.0%	-0.5%	10µM*
S=C(Nc1ccccc1)Nc1ccc(Cl)cc1Cl	-21.7%	25.1µM*	4.3%	0.8%	3.2%	-9.4%
COC(=O)c1ccc(Cl)cc1NC(=O)N(C)CCc1c(C)nn(C)c1C	nt	-9.4%	nt	-1.9%	2.3%	nt
O=C1Nc2ccccc2/C1=C/c1ccc([N+](=O)[O-])cc1	-2.9%	-9.0%	9.5%	-10.4%	-0.9%	-32.3%
Cc1ccc(N2C(=O)CC(Sc3nc(C)cc(C)n3)C2=O)cc1 (stereo not given)	-6.9%	-46.3%	4.0%	2.2%	2.5%	-10.5%
CCc1ccc(CNC(=O)C(C)n2ccc3cc(S(=O)(=O)N4CCCCCC4)ccc32)cc1 (stereo not given)	nt	0.4%	nt	2.8%	3.5%	nt
O=C(NC(=S)Nc1cccc(O)c1)c1ccco1	-2.2%	7.94µM*	nt	-13.0%	2.8%	-25.3%
Cc1ccc(/C=N/NC(=O)Cc2cccn2C)cc1	0.1%	?	3.5%	3.5%	2.1%	-25.8%
CN(C)C(CNc1nnnn1-c1ccccc1)c1ccco1 (stereo not given)	5.3%	44.7µM*	-9.7%[3.69 µM]	2.3%	nt	-0.4%
CCOC(=O)c1c(C)[nH]c(C=Nc2ccccc2)c1O	2.6%	31.6µM*	nt	-0.4%	nt	-6.8%
CCOc1ccc(NC(c2ccccc2)P(=O)(OC)OC)cc1 (stereo not given)	8.3%	15.8µM*	-1.8%	11.3%	-8.5%	0.4%
SMILES	SARS PLP yeast	Sm TGR inh	RE007 growth inh	AmpC inh detg	Tb PYK inh	AmpC inh no detg
CC(C)(C)c1ccc(CSc2nnc(-c3ccccn3)n2Cc2ccco2)cc1	-23.7%	-27.5%	-0.1%	-6.0%	-0.5%	22.0%
CNC(=S)Nc1ccc2nc(C)c(C)nc2c1	-4.3%	31.6µM*	5.0%	-1.9%	-7.5%	-23.8%
CCOc1ccc(C(=O)NC(=S)Nc2ccc(N3CCCCC3)cc2)cc1[N+](=O)[O-]	29.7%	0.0%	-12.1%	-4.1%	-15.1%	-24.7%
COc1ccccc1CCNC(=O)C(=O)NCC(c1ccco1)S(=O)(=O)c1ccccc1 (stereo not given)	nt	35.5µM*	nt	4.1%	-2.2%	nt
CC(=NCc1ccco1)c1c(O)n(-c2ccccc2C)c(=O)[nH]c1=O	0.1%	-28.9%	-2.7%	-10.3%	-3.3%	-3.0%
O=C(NCC(c1cccs1)S(=O)(=O)c1cccs1)c1ccccc1 (stereo not given)	nt	?	nt	1.6%	7.7%	nt
Cc1ccc(C)c2[nH]c(=O)c(CN(CCN3CCOCC3)Cc3nnnn3CC3CCCO3)cc12 (stereo not given)	8.9%	20µM*	8.4%	-9.0%	-10.1%	54.0%
COc1cccc(-c2ccc3ncnc(NCc4cccc(F)c4)c3c2)c1	8.91µM*	-0.5%	nt	?	nt	-4.6%
COc1ccc(N=C2S/C(=C\c3ccco3)C(=O)N2CC(C)C)cc1	-2.8%	44.7µM*	?	2.8%	3.3%	-41.2%
CSCCC(NC(=O)[C@H](Cc1c[nH]c2ccccc12)NC(=O)CNC(=O)[C@H](CCSC)NC(=O)[C@H](Cc1ccc(OS(=O)(=O)O)cc1)NC(=O)[C@@H](N)CC(=O)O)C(=O)N[C@@H](CC(=O)O)C(=O)N[C@@H](Cc1ccccc1)C(N)=O (stereo not given in full)	nt	nt	nt	nt	3.4%	nt
COc1cc(SSc2cc(OC)cc([N+](=O)[O-])c2N)c(N)c([N+](=O)[O-])c1	-18.9%	-1.0%	?	-3.5%	2.82µM*	-34.3%
C=C1CCC(O)C/C1=C/C=C1\CCC[C@]2(C)[C@@H]([C@H](C)/C=C/[C@H](C)C(C)C)CC[C@@H]12 (stereo not given in full)	nt	nt	nt	nt	-4.1%	nt
Cc1cccc(-n2c3nc(=O)[nH]c(=O)c-3cc3c(Cl)cccc32)c1C	nt	-15.6%	nt	-7.8%	-9.0%	nt
C=C1CN(Cc2ccccc2)S(=O)(=O)c2ccccc21	0.2%	17.8µM*	5.0%	0.4%	-21.7%	-25.3%
COc1ccc(-n2c(=O)c3c4c(sc3n(Cc3cc(C)ccc3C)c2=O)CN(C(C)=O)CC4)c(OC)c1	nt	-1.5%	nt	-3.3%	0.1%	nt
COC(=O)C1=C(C)NC(C)=C(C(=O)OC)C1c1ccc(-c2cccc([N+](=O)[O-])c2)o1	0.4%	39.8µM*	2.8%	-6.9%	4.6%	-46.8%
